# Sampled rows, rich in hits. Any-hit rate of the full collection: about 19%.
# TDP1 cell CPT = qHTS for Inhibitors of human tyrosyl-DNA phosphodiesterase 1 (TDP1): qHTS in cells in presence of CPT. AID 686979, 2013. chicken DT40 Tdp1-/-;hTDP1 cells + 20 nM CPT, ATP luminescence, 48 h. Potency, µM (top dose mostly 46.2 µM), usual class: inhibitors. actives 12% (n = 420,000); further: nearly all actives have a fitted effect of over 55% in size
#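 Chicken DT40 Tdp1-/- cells complemented with human TDP1, 400 cells/well, exposed to compounds plus 20 nM camptothecin for at least 48 h at 37 C; viability read as ATP content by CellTiter-Glo luminescence.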
# Gal4-VP16 FLuc = VP16 counterscreen qHTS for inhibitors of ROR gamma transcriptional activity | Drosophila S2 Gal4-VP16 UAS-luciferase, luminescence, 20 h | Potency, µM (top dose mostly 53.6 µM), usual class: inhibitors | actives 3.5% (n = 310,000);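 further: Gal4-VP16 expression switched on by copper sulfate through the metallothionein promoter; nearly all actives have a fitted effect of over 50% in size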
# TDP1 cell noCPT = qHTS for Inhibitors of human tyrosyl-DNA phosphodiesterase 1 (TDP1): qHTS in cells in absence of CPT; actives 15% (n = 420,000); AID 686978, 2013; DT40 Tdp1-/- hTDP1 cells, no CPT, ATP luminescence, 48 h; Potency, µM (series often up to 46.2 µM), hits mostly inhibitors; further: nearly all actives have a fitted effect of over 55% in size
#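 Stably hTDP1-transfected Tdp1-null chicken DT40 cells were treated with library compounds minus camptothecin and grown for at least 48 hr at 37 °C, after which cellular ATP was quantified by luminescence.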
# RORg inh = qHTS for inhibitors of ROR gamma transcriptional activity; actives 5.4% (n = 310,000); Drosophila S2 Gal4-RORgamma UAS-luciferase reporter, 20 h; Potency, µM (series often up to 53.6 µM), most hits filed as inhibitors; Nuclear receptor ROR-gamma (Mus musculus), P51450; further: nearly all actives have a fitted effect of over 60% in size
# Target sequence (P51450 whole entry, looked up, the tested form may be a part): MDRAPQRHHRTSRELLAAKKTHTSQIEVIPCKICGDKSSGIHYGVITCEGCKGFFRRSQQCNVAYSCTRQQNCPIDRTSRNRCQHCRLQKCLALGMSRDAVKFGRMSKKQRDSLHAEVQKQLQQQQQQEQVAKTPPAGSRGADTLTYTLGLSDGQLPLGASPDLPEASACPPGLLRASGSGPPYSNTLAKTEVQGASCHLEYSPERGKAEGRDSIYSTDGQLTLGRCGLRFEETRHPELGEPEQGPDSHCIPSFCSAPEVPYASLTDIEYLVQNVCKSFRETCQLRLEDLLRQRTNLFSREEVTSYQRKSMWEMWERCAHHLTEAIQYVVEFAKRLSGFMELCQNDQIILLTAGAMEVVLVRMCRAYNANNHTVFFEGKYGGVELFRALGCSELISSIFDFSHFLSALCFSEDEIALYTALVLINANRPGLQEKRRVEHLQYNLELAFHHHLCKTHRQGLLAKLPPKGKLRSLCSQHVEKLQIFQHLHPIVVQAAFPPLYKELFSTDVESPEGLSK
#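 Using a luciferase readout, inhibitors were identified by reduced reporter activity in Drosophila cells coexpressing a copper-inducible Gal4–ROR gamma fusion and UAS-driven Photinus luciferase, incubated 20 hr after 700 uM copper sulfate.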
# TDP1 block = qHTS Assay for Inhibitors of Tyrosyl-DNA Phosphodiesterase (TDP1) | recombinant TDP1, AlphaScreen DNA substrate cleavage | Potency, µM (titrated, usually from 130 µM), actives largely listed as inhibitors | actives 0.28% (n = 350,000) | AID 485290, 2010; further: nearly all actives have a fitted effect of over 40% in size
#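 Compounds were preincubated with Tdp1 (1 nM final) for 15 min at room temperature before substrate (15 nM final) started a 5 min reaction; beads (10 ug/ml final) were then added for 10 min before AlphaScreen detection.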
# Hits are given with their value; - = inactive; ? = inconclusive; . = not tested or not shown; [ ] = remark or other dose. The call rests on the fitted dose curve; in most records, active means well fitted curve in the direction sought with a large enough effect; inconclusive means small, poorly fitted or top-dose-only effect, or another doubt; inactive means no such curve, though single readings can be large; an effect the other way counts as inactive or inconclusive.
SMILES,TDP1 cell CPT,Gal4-VP16 FLuc,TDP1 cell noCPT,RORg inh,TDP1 block
O=C(N1CCOCC1)N1CCN(c2nc(-c3ccc(F)cc3)cs2)CC1,?,-,16µM,-,-
COc1ccc(C2C=C3CNS(=O)(=O)C3CC2OC(=O)c2ccc(C(F)(F)F)cc2)cc1 (stereo unspecified),.,?,.,?,-
COc1ccc(-c2nc3c(c(=O)[nH]c(=O)n3Cc3ccccc3)n2Cc2ccccc2)cc1,23µM,-,21µM,-,-
Cc1ccc(C)c(N2CCN(C(=O)CCS(=O)(=O)c3ccc4c(c3)NC(=O)CO4)CC2)c1,?,-,?,-,-
O=C(CN1C(=O)c2ccccc2S1(=O)=O)NCc1ccccc1Cl,-,-,-,-,-
O=C(c1ccc(NC(=S)NCc2ccc(Cl)cc2)cc1)N1CCCCC1,?,-,23µM,-,-
CCn1c(C)cc(C(=O)CN2C(=O)c3ccccc3S2(=O)=O)c1C,-,.,-,.,-
COc1ccc(CNc2nc3c(S(=O)(=O)c4ccccc4)nnn3c3ccc(Cl)cc23)cc1,?,.,-,.,-
COc1ccc(Br)cc1CNC(=O)Cn1ncn2nc(-c3cccs3)cc2c1=O,12µM,.,13µM,.,-
CCOC(=O)CCC(=O)N1CCOCCOCCN(C(=O)CCC(=O)OCC)CCOCC1,-,-,-,-,-
O=C(NC1CCS(=O)(=O)C1)c1ccc(Br)o1 (stereo unspecified),-,-,-,-,-[0.0935 µM]
CCOC(=O)N1CCN(C(=O)CN(c2ccc(C)cc2C)S(=O)(=O)c2ccccc2)CC1,-,.,-,.,.
Cc1cccc(Cn2c(CN3CCC(C(=O)NC(C)C)CC3)cc3ccccc32)c1,?,.,23µM,.,-
CCc1c(C)nc(N2CCN(c3ccccc3F)CC2)[nH]c1=O,?,-,23.1µM,-,.
CCc1cccc(CC)c1NC1=NS(=O)(=O)c2ccccc21,-,.,-,.,-
Brc1ccccc1OCCCn1cnc2ccccc21,?,?,-,-,-
CCN1CCN(c2ccc(NC(=O)COc3ccc(Cl)cc3C)cc2)CC1,18µM,.,?,.,-
CCc1ccc2nc(N(CCCN(C)C)C(=O)c3ccc(S(=O)(=O)N(C)C4CCCCC4)cc3)sc2c1,16µM,?,?,?,-
CCCCCCN1C=C/C(=C\C=C(C#N)C#N)c2ccccc21,?,-,23.1µM,-,-
COc1cc(C(=O)CC2(O)C(=O)N(Cc3ccccc3Cl)c3ccccc32)cc(OC)c1OC (stereo unspecified),5.8µM,.,5.17µM,.,-
c1coc(C2Nc3cccc4cccc(c34)N2)c1,.,-,.,-,-
Cc1cc(C)cc(Nc2cc(C(=O)NCc3ccccc3)c3ccccc3n2)c1,23µM,.,21µM,.,-
COc1ccc(/C=C2\CCCC3C2=NN(C(=O)CSc2n[nH]c(N)n2)C3c2ccc(OC)cc2)cc1 (stereo unspecified),23.1µM,-,?,-,-
Cc1cc(N(CC(=O)NC(C)C)S(C)(=O)=O)ccc1Br,-,-,-,-,-
COc1cc(C=O)c(Cl)cc1OCC(N)=O,-,-,-,-,-
Cc1cnc(CNc2nc(-c3ccccc3C)nc3ccccc23)cn1,-,-,-,-,.
CCOC(=O)[C@]12CCCC=C1N(Cc1ccco1)C(=O)[C@H](CC(=O)NCCCOC)C2,-,.,-,.,.
O=S1(=O)c2c(F)cccc2OC(COc2ccccc2)CN1CCc1ccc(F)cc1 (stereo unspecified),?,.,16µM,.,.
CC1(C)COC(c2ccc3c(c2)OCO3)OC1,-,.,-,.,.
CCCCNC(=O)Cn1cnc2c(cnn2-c2ccc(C)c(C)c2)c1=O,-,-,-,-,-
